In publication PMC10668032, “Altered binding affinity of SIX1-Q177R correlates with enhanced WNT5A and WNT pathway effector expression in Wilms tumor”:
In all, about 33,000 sequences were measured (“e-score”: median about -0.05, highest 2% from about 0.38 on). Only a selection was taken, and the highest values are over-represented in it overall.

These sequences were tested against T1, SIX1-Q177R homeodomain (human, UniProt Q15475 108-198, Q177R) (assay: universal protein binding microarray; Universal all-10-mer PBM (8x60K, AMADID 030236), 300 nM GST-tagged protein, Alexa Fluor 488 anti-GST; buffer, salt, pH and temperature not stated (as in Berger); high values mean tight binding). Settings: protein: ivt; tags: N-terminal GST; dsDNA, one strand shown.
T1 sequence: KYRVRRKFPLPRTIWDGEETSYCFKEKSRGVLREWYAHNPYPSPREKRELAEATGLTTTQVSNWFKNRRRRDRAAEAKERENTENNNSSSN
Summary of the method: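 Binding was expressed as 8-mer E-scores calculated with the Universal PBM Analysis Suite. The GST-tagged homeodomains, made by in vitro transcription/translation, were applied in duplicate at 300 nM final concentration to universal 'all 10-mer' protein binding microarrays (8×60K format).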

Sequence	binding signal
GGTGCACA	0.268 ± 0.0361 E-score
CCGTGACA	0.307 ± 0.00911 E-score
CGACACGC	0.424 ± 0.0203 E-score
CGTATCAC	0.162 ± 0.023 E-score
ACTTGCAC	0.175 ± 0.00796 E-score
GAATTACA	0.22 ± 0.0378 E-score
TGTGTAAA	0.235 ± 0.0184 E-score
CAGTGTTA	0.402 ± 0.00939 E-score
GTATCAAA	0.159 ± 0.0425 E-score
ACACCCTG	0.4727 ± 0.000955 E-score
AAACACGC	0.336 ± 0.0161 E-score
CGGGGTTC	0.201 ± 0.0287 E-score
ACCCCCTG	0.328 ± 0.0317 E-score
CACAGCCG	0.208 ± 0.0273 E-score
ATCCGACC	0.153 ± 0.0521 E-score
CACCCGTC	0.338 ± 0.01 E-score
CTACAACA	0.161 ± 0.0103 E-score
GTATCCAC	0.287 ± 0.00341 E-score
ACGCCGGG	0.16 ± 0.00711 E-score
CACCCGAA	0.276 ± 0.0248 E-score
CCCTAACA	0.181 ± 0.028 E-score
CCCGAGTC	0.171 ± 0.0123 E-score

Sequence	binding signal
CACCGCCA	0.291 ± 0.0119 E-score
CATGCACC	0.165 ± 0.0266 E-score
ACCACCCC	0.249 ± 0.0234 E-score
CCCCATGA	0.151 ± 0.00929 E-score
AACAACAC	0.414 ± 0.0082 E-score
ACTCCGCT	0.185 ± 0.0321 E-score
GGATAAAC	0.169 ± 0.0541 E-score
GTGTTAAA	0.403 ± 0.0279 E-score
GCGTGTTA	0.387 ± 0.0267 E-score
AAGGTGCA	0.222 ± 0.0217 E-score
GTGTCAGA	0.4533 ± 0.00139 E-score
GTGTTCGA	0.409 ± 0.0112 E-score
CGTATGAC	0.199 ± 0.0291 E-score
GCAACCCC	0.184 ± 0.013 E-score
AACACCGT	0.4669 ± 0.00366 E-score
AGGGTATG	0.226 ± 0.0255 E-score
GGGGAGTA	0.256 ± 0.0126 E-score
AACTGGTG	0.364 ± 0.0186 E-score
GTACTGAC	0.172 ± 0.0189 E-score
ACACGGCC	0.3824 ± 0.0024 E-score
ACACGGAT	0.392 ± 0.0346 E-score
CAGTACAC	0.433 ± 0.00665 E-score

Sequence	binding signal
GTGTCATA	0.458 ± 0.00496 E-score
CCACTGGA	0.206 ± 0.0185 E-score
ACACCGGC	0.481 ± 0.00281 E-score
ACGAGGGG	0.208 ± 0.0082 E-score
GGGGTCCA	0.268 ± 0.0349 E-score
ACGTAATC	0.186 ± 0.0139 E-score
AGTGGTAG	0.157 ± 0.00503 E-score
GCACACAC	0.275 ± 0.0355 E-score
GTGTGAGA	0.291 ± 0.0156 E-score
AGATTACA	0.23 ± 0.00802 E-score
AACACGTT	0.272 ± 0.0421 E-score
ACGTGTCA	0.4123 ± 0.00349 E-score
AGCGTGTC	0.393 ± 0.00925 E-score
GAGTTAAC	0.171 ± 0.00701 E-score
ACCAAGTG	0.208 ± 0.0393 E-score
CACCCTTA	0.263 ± 0.0167 E-score
AATCGTGT	0.369 ± 0.0106 E-score
AAGCACAC	0.276 ± 0.0054 E-score
AGAGTGTG	0.247 ± 0.0115 E-score
ACACGTGG	0.32 ± 0.00325 E-score
GACACGAC	0.436 ± 0.00629 E-score
GGGTGTAC	0.4828 ± 0.00134 E-score

Sequence	binding signal
ACGCACGA	0.277 ± 0.005 E-score
CCCGATTA	0.166 ± 0.0206 E-score
GACACTCC	0.43377 ± 0.000417 E-score
GGGAGTAA	0.225 ± 0.0261 E-score
TGCAGACA	0.167 ± 0.00968 E-score
ATGCACCC	0.19 ± 0.0233 E-score
GACGCCGA	0.174 ± 0.0331 E-score
CACGAGAA	0.2024 ± 0.00175 E-score
AGGGATCG	0.216 ± 0.00653 E-score
AACACGGA	0.372 ± 0.0198 E-score
AACTAACA	0.2417 ± 0.000339 E-score
AGACACCA	0.458 ± 0.0134 E-score
CCGCAAGG	0.15 ± 0.00344 E-score
CACCGCCC	0.3 ± 0.0125 E-score
TGTGAACA	0.327 ± 0.0228 E-score
ACACTAGT	0.389 ± 0.00685 E-score
AGTGATAC	0.265 ± 0.0283 E-score
AAGTTACA	0.171 ± 0.00584 E-score
ACCCGCCT	0.206 ± 0.00671 E-score
AAACCCAG	0.219 ± 0.0117 E-score
GGGATCAC	0.2771 ± 0.000933 E-score
AAACAACA	0.166 ± 0.016 E-score
